Assay outcomes deposited in PubChem by National Center for Advancing Translational Sciences (NCATS).
TRHR ag: agonists of human TRH receptor | actives 0.18% (n = 360,000) | activation, % at 2 µM | TRHR cells, calcium flux fluo-8, FDSS agonist mode; also: 0% is about no effect
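Steps: seed TRHR cells overnight; add fluo-8 no-wash Ca dye, RT 30 min–1.5 h; record 10 s baseline; pin-transfer compounds; monitor fluorescence 1 cycle/s for the agonist window. Calcium increases flag candidate agonists.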
D1 PAM: enhances dopamine response at the human D1 receptor; P21728; HEK293 TREx D1 cells, calcium flux, dopamine EC20 potentiation; potentiation, % at 10 µM; actives 0.036% (n = 360,000); AID 504651; in the data active = potentiation above about 30%; also: 0% is about no effect
Target sequence (P21728 whole entry, looked up): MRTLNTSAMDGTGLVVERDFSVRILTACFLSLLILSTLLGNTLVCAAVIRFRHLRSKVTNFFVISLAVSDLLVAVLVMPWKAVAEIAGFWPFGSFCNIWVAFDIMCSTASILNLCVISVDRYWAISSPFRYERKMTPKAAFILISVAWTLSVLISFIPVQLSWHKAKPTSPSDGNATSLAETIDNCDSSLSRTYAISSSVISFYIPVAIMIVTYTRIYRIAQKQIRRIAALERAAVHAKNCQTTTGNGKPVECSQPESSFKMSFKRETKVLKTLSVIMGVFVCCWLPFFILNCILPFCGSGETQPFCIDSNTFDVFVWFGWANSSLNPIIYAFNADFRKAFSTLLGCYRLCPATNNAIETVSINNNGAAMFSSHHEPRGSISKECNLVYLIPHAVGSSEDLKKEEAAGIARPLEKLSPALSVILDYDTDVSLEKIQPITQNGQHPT
D1 antagonist: human D1 dopamine receptor antagonism. actives 3.2% (n = 360,000). AID 504652. activity change, negative = inhibition, % at 10 µM. P21728. HEK293 TREx D1 cells, calcium flux, dopamine EC80; stronger effect = lower value; in the data active = activity change below about -30%; also: % is scaled to controls: 0 for no effect and ±100 for the full control effect
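Allosteric or orthosteric antagonism assessed as attenuation of the calcium response to EC80 dopamine, added 180 s after compound, in induced HEK293 Trex D1 cells loaded with no-wash calcium dye.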
TRHR PAM: TRH receptor (human) allosteric enhancement; TRHR cells, fluo-8 calcium fluorescence, EC20 TRH enhancement; P34981; actives 0.66% (n = 360,000); enhancement, % at 2 µM; in the data active = enhancement above about 30%; also: 0% is about no effect
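Enhancer read-out: after compound pinning and an initial kinetic agonist-mode read, an EC20 of TRH (10 nM final) was injected and fluo-8 calcium signal (Ex 480/Em 530) followed at 1 s/cycle for 100 cycles in TRHR-expressing cells.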
D1 agonist: activates the human D1 dopamine receptor. P21728. HEK293 T-REx D1 cells, calcium flux, agonist mode. activation, % at 2 µM. actives 1% (n = 360,000). AID 504660; also: 0% is about no effect
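Tetracycline-induced HEK293 TREx D1 cells, force-coupled to calcium signalling, were dye-loaded with a no-wash calcium kit. Compound was pin-added after a 10 s baseline. Fluorescence was read kinetically at 1 cycle/s for 180 s, with calcium rises flagged as agonism.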
* marks the source's active call; other numbers are inactive results; . = no result given. Rows were chosen to be rich in hits. Some 4.7% of all compounds tested hit in one or more screens of this group. Rule as the data show it, unless noted: active = activation above about 30%; inactive = the rest.

SMILES	TRHR ag	D1 PAM	D1 antagonist	TRHR PAM	D1 agonist
COCCNC(=S)N/N=C(\C)c1ccc(O)cc1	-1	-5	-15	-5	4
Cc1ccccc1-c1cc(C(=O)N2CCCC2)c2ccccc2n1	0	4	-9	31*	4
CCN(CC)C(=O)CSc1nc(-c2ccco2)cc(C(F)(F)F)c1C#N	0	3	4	-6	-1
Cc1cccc(OCCC(=O)Nc2ccc(F)c(F)c2)c1	-1	-6	-38*	-5	9
CC(c1ccccc1)N1C(=O)c2ccccc2C1(O)Cc1ccccc1 (stereo not given)	-1	-1	-74*	-2	2
CCc1c(C)sc2c1CCN(Cc1cccc(F)c1)C2c1ccccc1 (stereo not given)	0	-1	-7	-7	2
CC(=O)Nc1ccc2nc(SCCOc3ccccc3)sc2c1	0	-2	-8	4	1
O=c1ccc2cc(S(=O)(=O)N3CCN(c4ccccc4F)CC3)ccc2[nH]1	-1	-10	-34*	1	12
CCOc1ccccc1NC(=O)CSC1=Nc2ccccc2C2=NC(CC(=O)NCc3ccc4c(c3)OCO4)C(=O)N12 (stereo not given)	1	1	5	-3	8
CCN1CCc2c(sc(-n3cccc3)c2C(C)NC(=O)Nc2ccc(Br)cc2)C1 (stereo not given)	4	-2	9	8	11
COc1cccc(-n2cc(C(=O)NCCc3ccc(C)cc3)c3ccccc3c2=O)c1	0	4	-48*	-3	0
CC(=O)C1=C(C)N(Cc2ccccc2)C(=O)N[C@H]1c1ccco1	0	-7	1	-6	7
O=C(COc1ccc([N+](=O)[O-])cc1)NNC(=O)Nc1ccc([N+](=O)[O-])cc1	1	-6	-22	-3	15
Cc1ccc(CCNC(=O)c2ccc3[nH]c(C)c(C)c3c2)cc1	0	-4	-44*	-3	0
C/C(N)=C(/C#N)C(=O)COC(=O)c1ccccc1O	0	-6	16	-2	5
COc1ccc(CNC(=O)c2ccc(NC(=O)N3CCCCc4ccccc43)cc2)c(OC)c1	1	-2	-4	5	3
O=C(NN=C1CCCC1)c1sc2ccccc2c1Cl	1	-2	-14	5	0
Cc1cc(C(C)(C)C)ccc1OCCN1CCCC1	2	0	5	1	9
COc1ccc(N2CC(NC(=O)c3cc4ccccc4o3)CC2=O)cc1 (stereo not given)	0	-2	.	-1	-1
COc1cc(OC)c(NC(=O)c2c(C)oc3ncn(C)c(=O)c23)cc1Cl	0	0	5	-5	-1
CCN1C(=O)/C(=c2\o/c(=C3\C=Cc4ccccc4N3CC)c(=O)n2CC)SC1=S	0	-5	9	1	1
CCC(C)(C)NC(=O)C(c1ccc(C)cc1)N(Cc1cccnc1)C(=O)c1csnn1 (stereo not given)	0	-25	-63*	4	-1
Cc1ccc(-n2nc3c(=O)n(CCCC(=O)NCc4ccco4)nc(C)c3c2C)cc1	0	-7	-3	22	4
Cc1ccc(C(=O)N2CCN(c3cccc(Cl)c3)CC2)cc1C	0	-1	-32*	4	2
COc1ccc(NC(=O)Nc2ccccc2F)c(C)c1	0	-3	-37*	18	2
SMILES	TRHR ag	D1 PAM	D1 antagonist	TRHR PAM	D1 agonist
CCOC(=O)Nc1ccccc1C(=O)Nc1cc(C)cc(C)c1	-1	-4	-24	0	2
Cc1cc(NC(=O)CN2C(=O)/C(=C/c3ccccc3F)SC2=S)no1	1	.	9	-1	7
CC(C)c1ccc(NC(=O)CN(Cc2ccccc2)S(C)(=O)=O)cc1	0	-7	-20	1	42*
Cc1ccc(/C=C/C(=O)N2CCCC(C)C2)cc1 (stereo not given)	0	-2	-3	-1	1
O=C(c1cccs1)N1CCc2ccccc21	-2	0	-6	-1	5
CCCCC(C(=O)O)C(C)CC(=O)Nc1ccn(-c2ccccc2)n1 (stereo not given)	0	-4	-59*	12	2
O=C(NC(=O)N1CCN(c2cccc(Cl)c2)CC1)c1ccccc1	0	-11	-29	-5	4
CCN(CC)c1cccc(OC2=NS(=O)(=O)c3ccccc32)c1	-2	-1	10	37*	4
COc1ccc(C(CCN2CCN(c3ccccc3)CC2)c2c(O)cc(OC)cc2OC)cc1 (stereo not given)	0	-9	-84*	-5	1
CCN(C(=O)COC(=O)/C=C/c1cccc(Cl)c1)c1c(N)n(Cc2ccccc2)c(=O)[nH]c1=O	-1	-3	0	-3	8
CSc1ccc(S(=O)(=O)NCCOc2ccccc2C)cc1	0	-7	-31*	-3	9
Cc1cc(C(F)F)n2nc(C(=O)Nc3cc(Cl)ccc3C)nc2n1	0	-4	-8	14	-1
CC(C)c1c(C(=O)N/N=C/c2cccnc2)nnn1-c1nonc1N	1	-9	2	6	7
S=C(NCc1ccc(Cl)cc1)Nc1ccccc1	0	-10	2	0	22
N#C/C(N=Nc1ccccc1O)=N\Nc1ccccc1O	7	-6	-59*	-4	36*
Cc1ccc(N(Cc2cccs2)C(=O)c2ccccc2)cc1	0	-1	-34*	2	1
C/C=C/C(=O)Nc1cccc(C2=NOC3(C2)C[C@@H](C(N)=O)N(C(=O)/C(C)=C/C)C3)c1 (stereo not given in full)	0	2	-31*	-1	2
Cc1ccc(NC(=O)C(NC2CCCc3ccccc32)c2ccccc2)cc1Cl (stereo not given)	0	7	-23	32*	9
CCCCNC(=O)C1c2ccccc2Oc2ccccc21	0	1	-1	-3	1
CCCCNC(=O)c1ccc2c(OCC)n(CCCC)nc2c1	-1	-3	-1	-4	0
Cc1ccc(Nc2nc(C#N)nc(NC3CCCC3)n2)cc1	1	-6	5	2	13
N#Cc1c(-c2ccccc2)cc(-c2ccc(O)cc2)nc1N	2	2	-42*	24	6
CCOc1ccc(CN2CCN(c3ncnc4sc5c(c34)CC(C)CC5)CC2)cc1 (stereo not given)	0	-1	-33*	1	-2
CN1CCN(C(=O)c2ccc(CS(=O)Cc3ccc(Cl)cc3)o2)CC1 (stereo not given)	1	0	-34*	-1	3
